Test results published in the supplement of paper PMC3334620.
Whole data set: some 33,000 sequences, median “E-score (-0.5 to 0.5)” near -0.0014, cut for the highest 2% near 0.25. Only a selection was taken, and the highest values are over-represented in it overall.

Each sequence was assayed against T1, Cad1 (UniProt P24813) (assay: PBM E-score (8-mer binding enrichment) (E-score (-0.5 to 0.5)); higher = stronger / more preferred TF binding). Conditions: protein concentration: 100 nM; construct: GST-full length.
T1 sequence: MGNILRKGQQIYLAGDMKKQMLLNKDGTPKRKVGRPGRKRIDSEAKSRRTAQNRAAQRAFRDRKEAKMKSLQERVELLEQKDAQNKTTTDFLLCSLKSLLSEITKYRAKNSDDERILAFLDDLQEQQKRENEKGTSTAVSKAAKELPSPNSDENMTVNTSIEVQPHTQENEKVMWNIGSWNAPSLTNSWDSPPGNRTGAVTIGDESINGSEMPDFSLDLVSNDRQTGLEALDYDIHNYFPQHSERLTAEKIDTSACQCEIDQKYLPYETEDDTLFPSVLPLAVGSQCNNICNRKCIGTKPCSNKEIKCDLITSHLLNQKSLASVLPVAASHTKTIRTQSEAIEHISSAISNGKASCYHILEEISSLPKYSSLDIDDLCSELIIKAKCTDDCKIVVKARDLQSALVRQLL
Description: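 Universal 'all 10-mer' protein binding microarrays (Agilent AMADID 015681) probed with GST-tagged S. cerevisiae TFs (full-length or DBD) made by in vitro transcription/translation (PURExpress), about 100-200 nM. Bound TF was detected with fluorescent anti-GST. Each ungapped 8-mer (which stands for itself and its reverse complement) is scored by the PBM enrichment score (E-score), a modified Wilcoxon-Mann-Whitney statistic from -0.5 to +0.5, computed with the Universal PBM Analysis Suite. Scale: above 0.35 generally sequence-specific binding.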

Row | Sequence | PBM E-score
1 | CTAGACCA | 0.00762
2 | ACTTTGGC | -0.0521
3 | ATTCAATC | 0.263
4 | TCTGAGCA | 0.0835
5 | GATTAAAA | 0.214
6 | ACAACTAT | 0.0919
7 | GATTACGA | 0.318
8 | GGGCCTTA | -0.0621
9 | AAATCCAA | 0.115
10 | CAAACAAG | 0.0295
11 | CCAGCCAG | -0.207
12 | TAGTTATA | 0.068
13 | CCAATTAG | 0.223
14 | ACGGGTCT | -0.252
15 | AGTTTTGG | 0.127
16 | GACAAATA | 0.293
17 | ATAAATAC | 0.252
18 | ATCGCGAT | 0.237
19 | TAGCGCGA | 0.211
20 | ATAGCTAG | -0.106
21 | AATAACGC | -0.0922
22 | GGCGCTGA | -0.0921
23 | ATAATTAC | 0.295
24 | ACGCCTAT | -0.161
25 | CCCAAGAA | 0.0477

Row | Sequence | PBM E-score
26 | GCTTAGCC | -0.148
27 | AATTTTTC | 0.145
28 | CATATATA | 0.164
29 | ATTACGAA | 0.327
30 | CTTTAGTA | 0.174
31 | TGACATAA | 0.266
32 | CAGCGGTC | -0.229
33 | CCCCCTGA | -0.414
34 | AATATTTA | 0.213
35 | GAGAACTA | 0.103
36 | CAACAAGA | -0.0155
37 | ATTTCTCG | 0.332
38 | AGACATAA | 0.0308
39 | ACTGACCA | -0.105
40 | AAAATAAC | -0.0367
41 | TACAAATA | 0.185
42 | AGCTCGCC | -0.0374
43 | CTTGTACA | -0.0604
44 | TAGAGGCA | -0.166
45 | CTTAATCA | 0.141
46 | TGTACACA | 0.256
47 | CATATTAG | 0.179
48 | CCCTCCCG | -0.226
49 | AGGTGCAA | -0.0504
50 | GACCTCCC | -0.247

Row | Sequence | PBM E-score
51 | TAAAAATA | 0.277
52 | CATTTTTC | 0.124
53 | TTACCTAA | 0.334
54 | CAGGGAAA | -0.054
55 | AACCCCAT | -0.107
56 | AAACTTAA | 0.171
57 | ACGCATGC | 0.283
58 | ATTAGCAG | 0.0216
59 | GACCACGA | 0.0423
60 | GCCCCAGA | -0.158
61 | TAGCGCCA | 0.0297
62 | CGCGGATC | 0.0644
63 | CTCACCGA | -0.12
64 | AAATTATA | 0.237
65 | CGCAATCC | 0.248
66 | CTGAGGCC | -0.0469
67 | CGAATCGA | 0.325
68 | AATTGTAC | 0.252
69 | GATGGGTA | 0.0269
70 | ACGATTAA | 0.0443
71 | ACGAAAAT | 0.189
72 | AAGTTGGG | -0.0322
73 | ACGCAGGG | -0.155
74 | TTAAGCAA | -0.0269
75 | AATTGATG | 0.251

Row | Sequence | PBM E-score
76 | CCGAGTGC | 0.089
77 | GAATCTGC | 0.014
78 | ATGAACGC | 0.252
79 | CAGTAGTC | -0.207
80 | AAGTAATG | 0.0383
81 | ATATAGAA | 0.00309
82 | AAATATAT | 0.305
83 | TACATTAA | 0.26
84 | ATGTAATA | 0.334
85 | ACCGATGG | -0.143
86 | AAGTGCTA | -0.257
87 | CCATAAGA | -0.0777
88 | CGTGATCA | 0.123
89 | GTAAGCAC | 0.163
90 | GACACTGC | -0.0407
91 | AGTTAAAA | 0.14
92 | GGGCAGTA | -0.0606
93 | ATGCATCA | 0.308
94 | CACTAATA | 0.183
95 | ATAATTTC | 0.154
96 | CATGCATC | 0.148
97 | AGGCCAAT | -0.0024
98 | ATTATTTC | 0.2
99 | CATTCGGC | -0.0238
100 | ACTTATAT | 0.202

Row | Sequence | PBM E-score
101 | GGACAGAA | 0.0717
102 | TGACCACA | -0.0368
103 | GAGTAATA | 0.198
104 | GAACATAA | 0.111
105 | AGAATTCA | 0.126
106 | GGCTCATA | 0.0877
107 | CTGATTTA | 0.0612
108 | ATTATTCA | 0.26
109 | ATTCCGCA | -0.0887
110 | ATTAATGC | 0.167
111 | AGAAGAAT | -0.0672
112 | GGACGTCA | -0.159
113 | AATATCCA | 0.0727
114 | CACAGGAG | 0.0278
115 | GGTAATCA | 0.203
116 | ACATAACT | 0.0912
117 | AAAGGACT | -0.224
118 | ACAGGCAA | 0.0554
119 | CGCACACC | 0.0191
120 | AACGAAAT | 0.303
121 | ATAGATAA | 0.125
122 | ATCAGAGA | -0.0164
123 | CAAGCTTG | -0.294
124 | CAGCGCTA | 0.157
125 | ACTAGATA | 0.0286

Row | Sequence | PBM E-score
126 | ATCAGCAA | 0.122
127 | AGAGAGGC | -0.297
128 | CTCATGAC | -0.0193
129 | CAAGCTTA | 0.159
130 | CAAGAACA | 0.0216
131 | TAATGATA | 0.251
132 | CTCGGGGA | -0.0482
133 | CCCGCGTC | 0.0369
134 | ACGAATAC | 0.132
135 | CGGCTCCA | -0.0781
136 | GCTCGGTA | -0.203
137 | GATTTCGC | 0.28
138 | CTCAGCAA | 0.106
139 | AGCGCTTC | 0.122
140 | AATCCACG | 0.048
141 | AGTAGTGG | 0.0582
142 | AAGTCGAC | 0.256
143 | CGTACTTC | 0.096
144 | AACTAATA | 0.351
145 | ATAAACAC | 0.15
146 | GTGCGGAA | 0.0803
147 | CGCCAACA | 0.157
148 | CTATTTAA | -0.0377
149 | CCTTAGCC | -0.00184
150 | CAACGTTG | 0.263

Row | Sequence | PBM E-score
151 | ACCATCTG | -0.0991
152 | GGCCTCAC | 0.0157
153 | AGCCTACC | -0.282
154 | AGAGCGTG | -0.0848
155 | CGAGCGAC | 0.0243
156 | CGACCTAG | 0.0727
157 | GTTACCAA | 0.0957
158 | CTAATCAA | 0.238
159 | ACATAACA | 0.273
160 | CTGGCCAG | -0.159
161 | AAAATATT | 0.192
162 | CTATATAG | 0.0376
163 | AGCGCTGA | 0.258
164 | ATGACATC | 0.232
165 | ACAAACAT | 0.145
166 | TGTACCAA | -0.0377
167 | AGAAAATC | -0.0518
168 | CAGCTTCA | 0.0676
169 | AGTCCACA | -0.141
170 | CACGTCTG | 0.134
171 | ATGGCCAG | 0.273
172 | CGACAGCA | 0.0252
